Data reported in PubChem BioAssay (EPA / NIEHS).
Calls of active or inactive are those of the source. How the source made its calls: active means hit-call score of the fitted dose curve at least 0.9, where 1 is the maximum; inactive means score below 0.9.

Test system: not listed separately
Experiment: ATG_M_32_CIS: Attagene CIS-FACTORIAL HepG2 Assay for M32 Transcription Factor (Internal Marker) (AID 2282949);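 further: background control marker of the multiplexed CIS panel rather than a real target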
Conditions: HepG2 Attagene cis-factorial M32 reporter, mRNA; actives raise or lower the signal
Method in brief: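 HepG2 cells transiently transfected with multiplexed cis-regulated reporter units, dosed 24 h. Reporter mRNA quantified by RT-PCR, 6-FAM labelling, HpaI digestion and capillary electrophoresis; bidirectional fit vs DMSO.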

For Cn1c(=O)cc(Oc2ccc(F)cc2F)c2cnc(NCC(C)(C)O)nc21, which outcome is on record?
The outcome was “inactive”.

With CC(C)CC(C)(O)C#CC(C)(O)CC(C)C (configuration not stated) as the compound, how does the outcome read?
The outcome was “inactive”.

Which outcome does the source give for CC(C)=CCC/C(C)=C\CO here?
The outcome was “inactive”.

For Cc1ccc(S(=O)(=O)O)cc1C, which outcome is on record?
The outcome was “inactive”.

Which outcome does the source give for CC(=O)c1ccc2c(c1)[C@H](NC(=O)c1ccc(F)cc1)[C@@H](O)C(C)(C)O2 here?
The outcome was “inactive”.

With C=CCCCCCCCCC(=O)O as the compound, how does the outcome read?
Its outcome is “inactive”.

With O=C(O)c1cccc(Oc2ccccc2)c1 as the compound, how does the outcome read?
Its outcome is “inactive”.

With C1N2CN3CN1CN(C2)C3 as the compound, how does the outcome read?
Its outcome is “inactive”.

Which outcome does the source give for CC1=CC(=O)CC(C)(C)C1 here?
Its outcome is “inactive”.

With CNS(=O)(=O)c1cc(C(=O)N2CCC(CCN3C4CCC3CC(n3c(C)nc5ccccc53)C4)(c3cccc(F)c3)CC2)c(Cl)cc1F (configuration not stated) as the compound, how does the outcome read?
The outcome was “inactive”.

With O=C(O)CCN(C1(C(=O)NO)CCCC1)S(=O)(=O)c1ccc(Oc2ccc(F)cc2)cc1 as the compound, how does the outcome read?
The outcome was “inactive”.

For On1ccccc1=S, which outcome is on record?
Its outcome is “inactive”.

With CCn1nc(Cc2ccccc2)cc1C1CCN(C[C@H]2C[C@H](N(C)[C@@H](C(=O)O)C(C)C)C[C@@H]2c2cccc(F)c2)CC1 as the compound, how does the outcome read?
The outcome was “inactive”.

Test system: not listed separately
Experiment: ATG_M_06_CIS: Attagene CIS-FACTORIAL HepG2 Assay for M06 Transcription Factor (Internal Marker) (AID 2282950)
Conditions: HepG2 Attagene CIS-FACTORIAL M06 internal marker reporter; actives raise or lower the signal
Method in brief: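 One of many multiplexed endpoints: HepG2 reporter mRNA after 24 h dosing, detected by RT-PCR and capillary electrophoresis fluorescence; gain or loss of signal analysed against DMSO.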

For O=C(O)CC(O)C(=O)O (configuration not stated), which outcome is on record?
The outcome was “inactive”.

For CC(C)=CCCC(C)=CC=O, which outcome is on record?
The outcome was “inactive”.

Which outcome does the source give for C=CC(=C)CCC=C(C)C here?
Its outcome is “inactive”.

With CC[C@H]1OC(=O)[C@H](C)[C@@H](O[C@H]2C[C@@](C)(OC)[C@@H](O)[C@H](C)O2)[C@H](C)[C@@H](O[C@@H]2O[C@H](C)C[C@H](N(C)C)[C@H]2O)[C@](C)(O)C[C@@H](C)C(=O)[C@H](C)[C@@H](O)[C@]1(C)O as the compound, how does the outcome read?
The outcome was “inactive”.

With O=C1CCC(N2C(=O)c3ccccc3C2=O)C(=O)N1 (configuration not stated) as the compound, how does the outcome read?
Its outcome is “inactive”.

Which outcome does the source give for C[C@](N)(Cc1ccc(O)c(O)c1)C(=O)O here?
The outcome was “inactive”.

For Nc1cccc(N)c1, which outcome is on record?
Its outcome is “inactive”.

For Cn1c(=O)c2c(ncn2C)n(C)c1=O, which outcome is on record?
Its outcome is “inactive”.

With Nc1nc2ncc(CNc3ccc(C(=O)N[C@@H](CCC(=O)O)C(=O)O)cc3)nc2c(=O)[nH]1 as the compound, how does the outcome read?
Its outcome is “inactive”.

For CC(=O)OCCC(C)C, which outcome is on record?
Its outcome is “inactive”.

For O=P(OC(CCl)CCl)(OC(CCl)CCl)OC(CCl)CCl, which outcome is on record?
The outcome was “inactive”.

Which outcome does the source give for CCCC(=O)OCC here?
Its outcome is “inactive”.

Which outcome does the source give for COc1cccc(-c2ccc(/C=C\CN3CCCCCC3)cc2Cl)c1 here?
The outcome was “inactive”.

With O=C(OC[C@H]1O[C@@H](OC(=O)c2cc(O)c(O)c(OC(=O)c3cc(O)c(O)c(O)c3)c2)[C@H](OC(=O)c2cc(O)c(O)c(OC(=O)c3cc(O)c(O)c(O)c3)c2)[C@@H](OC(=O)c2cc(O)c(O)c(OC(=O)c3cc(O)c(O)c(O)c3)c2)[C@@H]1OC(=O)c1cc(O)c(O)c(OC(=O)c2cc(O)c(O)c(O)c2)c1)c1cc(O)c(O)c(OC(=O)c2cc(O)c(O)c(O)c2)c1 as the compound, how does the outcome read?
Its outcome is “inactive”.

Which outcome does the source give for CCOCCOCCOCCO here?
The outcome was “inactive”.

Which outcome does the source give for O=C(O)c1cccc(N(Cc2cccnc2)c2ccc(OC(F)F)c(OC(F)F)c2)c1 here?
Its outcome is “inactive”.

For Cn1c(=O)cc(Oc2ccc(F)cc2F)c2cnc(NCC(C)(C)O)nc21, which outcome is on record?
Its outcome is “inactive”.

Which outcome does the source give for CC(C)CC(C)(O)C#CC(C)(O)CC(C)C (configuration not stated) here?
Its outcome is “inactive”.

Which outcome does the source give for CC(C)=CCC/C(C)=C\CO here?
The outcome was “inactive”.

For Cc1ccc(S(=O)(=O)O)cc1C, which outcome is on record?
Its outcome is “inactive”.

Which outcome does the source give for CC(=O)c1ccc2c(c1)[C@H](NC(=O)c1ccc(F)cc1)[C@@H](O)C(C)(C)O2 here?
The outcome was “inactive”.

With C=CCCCCCCCCC(=O)O as the compound, how does the outcome read?
The outcome was “inactive”.

Which outcome does the source give for O=C(O)c1cccc(Oc2ccccc2)c1 here?
The outcome was “inactive”.

With C1N2CN3CN1CN(C2)C3 as the compound, how does the outcome read?
Its outcome is “inactive”.

For CC1=CC(=O)CC(C)(C)C1, which outcome is on record?
Its outcome is “inactive”.

For CNS(=O)(=O)c1cc(C(=O)N2CCC(CCN3C4CCC3CC(n3c(C)nc5ccccc53)C4)(c3cccc(F)c3)CC2)c(Cl)cc1F (configuration not stated), which outcome is on record?
Its outcome is “inactive”.

With O=C(O)CCN(C1(C(=O)NO)CCCC1)S(=O)(=O)c1ccc(Oc2ccc(F)cc2)cc1 as the compound, how does the outcome read?
The outcome was “inactive”.

With On1ccccc1=S as the compound, how does the outcome read?
The outcome was “inactive”.

With CCn1nc(Cc2ccccc2)cc1C1CCN(C[C@H]2C[C@H](N(C)[C@@H](C(=O)O)C(C)C)C[C@@H]2c2cccc(F)c2)CC1 as the compound, how does the outcome read?
Its outcome is “inactive”.

Molecular target: Hypoxia-inducible factor 1-alpha (Homo sapiens) (UniProt Q16665)
Sequence (Q16665 whole entry, looked up): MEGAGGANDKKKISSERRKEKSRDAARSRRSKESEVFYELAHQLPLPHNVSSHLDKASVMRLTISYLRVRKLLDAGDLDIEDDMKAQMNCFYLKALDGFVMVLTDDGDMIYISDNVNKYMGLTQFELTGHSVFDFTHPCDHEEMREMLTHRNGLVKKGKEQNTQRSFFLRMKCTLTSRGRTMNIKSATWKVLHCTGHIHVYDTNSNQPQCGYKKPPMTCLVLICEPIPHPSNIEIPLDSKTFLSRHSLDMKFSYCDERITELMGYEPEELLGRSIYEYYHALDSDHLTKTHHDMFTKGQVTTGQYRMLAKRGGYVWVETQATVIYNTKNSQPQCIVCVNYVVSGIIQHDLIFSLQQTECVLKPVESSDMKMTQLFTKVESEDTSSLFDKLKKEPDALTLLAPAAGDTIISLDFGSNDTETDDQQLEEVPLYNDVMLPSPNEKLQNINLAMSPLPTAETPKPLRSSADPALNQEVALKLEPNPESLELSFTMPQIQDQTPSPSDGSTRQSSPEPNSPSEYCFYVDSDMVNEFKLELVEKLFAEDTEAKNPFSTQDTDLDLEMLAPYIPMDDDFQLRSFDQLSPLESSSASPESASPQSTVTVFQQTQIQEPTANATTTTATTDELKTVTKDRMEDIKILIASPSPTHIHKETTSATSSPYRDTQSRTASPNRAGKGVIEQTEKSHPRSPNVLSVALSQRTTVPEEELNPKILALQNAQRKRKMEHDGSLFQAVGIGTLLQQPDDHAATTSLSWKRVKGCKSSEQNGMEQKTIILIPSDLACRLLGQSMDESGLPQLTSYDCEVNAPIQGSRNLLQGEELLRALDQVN
Experiment: ATG_HIF1a_CIS: Attagene CIS-FACTORIAL HepG2 Assay for human Hypoxia Inducible Factor 1 (HIF1A) (AID 2282951)
Conditions: HepG2 Attagene cis-factorial HIF1a reporter transcription; actives raise or lower the signal
Method in brief: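 Activity is fitted in both directions relative to DMSO. Reporter transcripts are read by RT-PCR, fluorescent primer extension and capillary electrophoresis after 24 h chemical treatment. The cells are HepG2 carrying transiently transfected cis-element-driven reporter units responding to endogenous factors.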

Which outcome does the source give for O=C(O)CC(O)C(=O)O (configuration not stated) here?
The outcome was “inactive”.

Which AC50 does the source give for CC(C)=CCCC(C)=CC=O here?
Its AC50 is 100 µM (active).

Which outcome does the source give for C=CC(=C)CCC=C(C)C here?
Its outcome is “inactive”.

With C[C@](N)(Cc1ccc(O)c(O)c1)C(=O)O as the compound, how does the outcome read?
The outcome was “inactive”.

With Nc1cccc(N)c1 as the compound, how does the outcome read?
Its outcome is “inactive”.

With Cn1c(=O)c2c(ncn2C)n(C)c1=O as the compound, how does the outcome read?
Its outcome is “inactive”.

With CC(=O)OCCC(C)C as the compound, how does the outcome read?
Its outcome is “inactive”.

Which AC50 does the source give for O=P(OC(CCl)CCl)(OC(CCl)CCl)OC(CCl)CCl here?
Its AC50 is 36.3 µM (active).

With CCCC(=O)OCC as the compound, how does the AC50 read?
The AC50 was 0.171 µM (active).

Which outcome does the source give for COc1cccc(-c2ccc(/C=C\CN3CCCCCC3)cc2Cl)c1 here?
Its outcome is “inactive”.

For O=C(OC[C@H]1O[C@@H](OC(=O)c2cc(O)c(O)c(OC(=O)c3cc(O)c(O)c(O)c3)c2)[C@H](OC(=O)c2cc(O)c(O)c(OC(=O)c3cc(O)c(O)c(O)c3)c2)[C@@H](OC(=O)c2cc(O)c(O)c(OC(=O)c3cc(O)c(O)c(O)c3)c2)[C@@H]1OC(=O)c1cc(O)c(O)c(OC(=O)c2cc(O)c(O)c(O)c2)c1)c1cc(O)c(O)c(OC(=O)c2cc(O)c(O)c(O)c2)c1, which AC50 is on record?
The AC50 was 6.05 µM (active).

Which outcome does the source give for CCOCCOCCOCCO here?
The outcome was “inactive”.

For O=C(O)c1cccc(N(Cc2cccnc2)c2ccc(OC(F)F)c(OC(F)F)c2)c1, which outcome is on record?
Its outcome is “inactive”.

With Cn1c(=O)cc(Oc2ccc(F)cc2F)c2cnc(NCC(C)(C)O)nc21 as the compound, how does the outcome read?
Its outcome is “inactive”.

With CC(C)CC(C)(O)C#CC(C)(O)CC(C)C (configuration not stated) as the compound, how does the outcome read?
The outcome was “inactive”.

For Cc1ccc(S(=O)(=O)O)cc1C, which outcome is on record?
The outcome was “inactive”.

For CC(=O)c1ccc2c(c1)[C@H](NC(=O)c1ccc(F)cc1)[C@@H](O)C(C)(C)O2, which outcome is on record?
Its outcome is “inactive”.

Which outcome does the source give for C=CCCCCCCCCC(=O)O here?
The outcome was “inactive”.

With O=C(O)c1cccc(Oc2ccccc2)c1 as the compound, how does the outcome read?
Its outcome is “inactive”.

With C1N2CN3CN1CN(C2)C3 as the compound, how does the outcome read?
The outcome was “inactive”.

Which outcome does the source give for CC1=CC(=O)CC(C)(C)C1 here?
Its outcome is “inactive”.

Which outcome does the source give for CNS(=O)(=O)c1cc(C(=O)N2CCC(CCN3C4CCC3CC(n3c(C)nc5ccccc53)C4)(c3cccc(F)c3)CC2)c(Cl)cc1F (configuration not stated) here?
The outcome was “inactive”.

With O=C(O)CCN(C1(C(=O)NO)CCCC1)S(=O)(=O)c1ccc(Oc2ccc(F)cc2)cc1 as the compound, how does the outcome read?
Its outcome is “inactive”.

With On1ccccc1=S as the compound, how does the outcome read?
The outcome was “inactive”.

For CCn1nc(Cc2ccccc2)cc1C1CCN(C[C@H]2C[C@H](N(C)[C@@H](C(=O)O)C(C)C)C[C@@H]2c2cccc(F)c2)CC1, which AC50 is on record?
Its AC50 is 26.6 µM (active).
